Hit rate of the full screen: of about 310,000 compounds, about 14,000 (4.5%) showed an effect of 50% or more. Effects have a minus sign here. For the sample, strong results were picked, then their nearest neighbours and some compounds at random.
Biological target: human ether-à-go-go-related gene (hERG) potassium channel (human, UniProt Q12809)
Assay: primary screen, population patch clamp on CHO cells stably expressing hERG; higher = less effect of the substance
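Also: peak tail current of the secondary pulse compared with the same well before compound.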

Sequence of human ether-à-go-go-related gene (hERG) potassium channel (Q12809 whole entry, looked up): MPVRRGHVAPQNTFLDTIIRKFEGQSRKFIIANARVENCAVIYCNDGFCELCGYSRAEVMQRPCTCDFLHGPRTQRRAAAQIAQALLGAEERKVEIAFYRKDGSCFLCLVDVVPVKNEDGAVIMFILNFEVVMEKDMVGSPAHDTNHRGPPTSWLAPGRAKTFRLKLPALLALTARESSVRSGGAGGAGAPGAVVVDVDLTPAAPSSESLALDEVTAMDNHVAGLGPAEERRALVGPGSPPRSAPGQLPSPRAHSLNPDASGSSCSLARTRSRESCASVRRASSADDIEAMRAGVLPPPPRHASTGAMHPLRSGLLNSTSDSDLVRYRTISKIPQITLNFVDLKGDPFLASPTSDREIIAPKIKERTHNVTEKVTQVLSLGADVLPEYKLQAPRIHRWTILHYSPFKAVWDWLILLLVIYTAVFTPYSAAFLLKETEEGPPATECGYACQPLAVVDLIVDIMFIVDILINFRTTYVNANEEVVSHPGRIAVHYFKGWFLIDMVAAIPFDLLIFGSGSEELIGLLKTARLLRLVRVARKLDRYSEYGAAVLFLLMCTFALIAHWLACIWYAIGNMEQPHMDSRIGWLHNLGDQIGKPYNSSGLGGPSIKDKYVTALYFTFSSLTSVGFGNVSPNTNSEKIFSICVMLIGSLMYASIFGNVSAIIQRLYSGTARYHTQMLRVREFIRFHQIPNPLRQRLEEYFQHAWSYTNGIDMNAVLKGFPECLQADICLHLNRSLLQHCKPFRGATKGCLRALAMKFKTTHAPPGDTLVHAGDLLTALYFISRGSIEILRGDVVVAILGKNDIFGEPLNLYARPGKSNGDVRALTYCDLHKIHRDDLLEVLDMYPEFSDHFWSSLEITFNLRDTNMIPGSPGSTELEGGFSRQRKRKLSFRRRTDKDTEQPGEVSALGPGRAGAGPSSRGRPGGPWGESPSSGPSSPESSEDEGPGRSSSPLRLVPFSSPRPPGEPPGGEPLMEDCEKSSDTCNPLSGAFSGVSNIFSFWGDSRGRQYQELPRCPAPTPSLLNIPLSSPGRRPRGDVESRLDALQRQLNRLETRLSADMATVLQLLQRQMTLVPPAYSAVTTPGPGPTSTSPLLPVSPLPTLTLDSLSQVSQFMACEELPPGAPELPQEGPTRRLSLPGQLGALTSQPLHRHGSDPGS

Compound	hERG current change (%, negative = inhibition) at 10uM [%]
NC(=O)c1ccccc1NC(=O)CN1CCN(Cc2ccccc2)CC1	-78.3
COc1ccc(S(=O)(=O)N2CCC3(CC2)CC(=O)c2ccccc2O3)cc1OC	11.6
Cn1c(=O)n(C)c2cc([N+](=O)[O-])c(N3CCN(C(=O)C(C)(C)C)CC3)cc21	-8.56
COc1ccc(NC(=O)CCN2CCCCCC2)cc1	-12.3
CC(O)CNc1nc2ccccc2n1CC(=O)N1CCN(Cc2ccccc2)CC1 (stereo not drawn)	-22.6
Cc1ccc2nc(NC(=O)c3ccc(-c4nc5ccccc5s4)s3)sc2c1	0.614
CN1CCN(CCCCC(=O)c2ccccc2)CC1.Cl	-0.477
CN1CCC(OC(=O)Cc2ccc(Cl)cc2)CC1.Cl	-11
COc1ccc(/C=N/Nc2nncc3ccccc23)c(OC)c1	10.7
COc1ccc(CC(=O)NCC2CCCN(Cc3ccccc3Cl)C2)cc1 (stereo not drawn)	4.3
CC(C)=Cc1oc2ccc([N+](=O)[O-])cc2c1N1CC(C)OC(C)C1 (stereo not drawn)	18.7
O=C(Nc1ccc(Cl)cc1)[C@@H]1[C@@H]2C(=O)N(c3cccc(F)c3)C(=O)[C@@H]2[C@H]2C=CC=NN21	-9.36
Cc1noc(C)c1C(=O)N1CCN(C(=O)c2sc3cc(Cl)ccc3c2Cl)CC1	-47.4
CCOC(=O)c1snc(C(=O)NC2CCCCC2)c1N	-6.13
CCOc1ccc(S(=O)(=O)NCCC(=O)NCC2(N3CCCCC3)CCCCC2)cc1	-33.2
COc1cc(/C=C2\OC(=O)c3c(OC)cccc32)ccc1O	15.6
CC1CC(C)CN(C(=O)Nc2ccccc2F)C1 (stereo not drawn)	22.9
COc1ccc(C(CNC(=O)c2cccc(S(=O)(=O)NCc3ccccc3)c2)N2CCOCC2)cc1 (stereo not drawn)	-40
COc1cc(NC(=O)C(c2ccccc2)c2ccccc2)c(C(=O)O)cc1OC	16.7
Cc1cccc(Nc2nnc(SCC(=O)Nc3cccc(S(=O)(=O)N4CCCCC4)c3)s2)c1	3.37
COc1ccc(CN(CC(=O)NCc2ccco2)C(=O)CNS(=O)(=O)c2ccc(C)cc2)cc1	-63.3
O=C(CSc1nccc(=O)[nH]1)Nc1ccc2c(c1)OCCO2	51.6
O=C(OCCOc1cccc(Cl)c1)c1cc(S(=O)(=O)N2CCOCC2)ccc1F	-14

Compound	hERG current change (%, negative = inhibition) at 10uM [%]
COc1ccc(C(=O)CN2CCN(c3cc(C)nc4ccccc34)CC2)cc1	-68.8
O=C(O)/C=C/C(=O)Nc1cccc(C(F)(F)F)c1	7.79
Cc1cc2nc3c(nc2cc1C)CCCC3	15.9
COc1cc(C)c(NC(=O)COc2cccc3c2OC(C)(C)C3)cc1OC	-7.8
O=C(O)c1cc(S(=O)(=O)N2CCCCC2)sc1Cl	17
O=C(Nc1cc(Cl)cc(Cl)c1)c1cccc(OC(F)F)c1	-2.79
CCOC(=O)c1c(-c2ccccc2)oc2ccc(O)c(CN3CCN(C)CC3)c12	-23.5
CC1CCN(C2(O)C(=O)Nc3ccc(Br)cc32)CC1 (stereo not drawn)	19.4
CCOC(=O)c1nc(C)nc(Sc2n[nH]c(-c3cc(Cl)cc(Cl)c3)n2)c1C	4.12
CC(NC(=O)COc1ccccc1)C(c1cccs1)N1CCCC1 (stereo not drawn)	-2.64
CCN(CC)CCN(C(=O)c1ccc2c(c1)OCCO2)c1nc2cc3c(cc2s1)OCO3.Cl	-67.3
COc1ccccc1CNC(=O)c1cccs1	3.82
c1ccc2sc(C3CCN(Cc4nnnn4Cc4ccc5c(c4)OCO5)CC3)nc2c1	-8.73
O=C(O)c1ccccc1N/N=C/c1cc(Br)cc(Br)c1O	11.6
COc1ccc(C)cc1NC(=O)CNc1ccccc1CN(C)C1CCCCC1	-19.6
Cc1ccc(CS(=O)Cc2ccc(C(=O)NC3CCCCC3)o2)cc1 (stereo not drawn)	2.31
Nc1nc(Nc2ccccc2F)nc(N2CCCC2)c1[N+](=O)[O-]	4.5
Cc1cc(C)c2cc(CN(CCCN(C)C)C(=S)NCc3ccccc3)c(=O)[nH]c2c1	-45.4
O=C(O)CCCC(=O)N1N=C(c2ccco2)CC1c1ccco1 (stereo not drawn)	9.6
c1ccc(-n2nnnc2NC2CCCCC2)cc1	11
O=C(O)c1ccccc1SSc1ccccc1C(=O)O	25.5
Cc1cc(C)c(OCC(=O)OCC(=O)N2CCN(C(=O)c3ccco3)CC2)c(C)c1	-30.4
CCOc1cccc(OCCOCCOc2ccccc2C(C)=O)c1	-7.23

Compound	hERG current change (%, negative = inhibition) at 10uM [%]
CCC1=NN(C(=O)c2ccccc2Br)C(O)(c2ccc(Br)cc2)C1 (stereo not drawn)	25.2
CCN1CCN(c2ccc(S(=O)(=O)N3CCOCC3)cc2NC(=O)CC(C)C)CC1	0.99
O=C(CCCc1ccccc1)Nc1ccnn1C1CCN(Cc2ccc(Cl)cc2)CC1	-74.8
CC(NC(=O)c1ccco1)c1ccc(-n2ccnc2)cc1 (stereo not drawn)	-37
CC(=O)Nc1ccc(SCCC2CCCCN2C)cc1 (stereo not drawn)	7.77
Cc1cc([N+](=O)[O-])nn1CC(=O)Nc1sc2c(c1C(N)=O)CCCC2	7.62
COc1ccc2nc(C)cc(N3CCOCC3)c2c1	-14.6
CCN(CC)CCCNC(=O)CCn1nc(-c2ccccc2)ccc1=O	-56.8
CCS(=O)(=O)Nc1ccc(Cc2ccncc2)cc1	-0.00702
COc1cc(O)c(C(CC(=O)N2CCCC(C)C2)c2ccc3c(c2)OCO3)c(OC)c1 (stereo not drawn)	-5.66
COc1ccccc1N1CCN(c2nc(C)nc3c2oc2ccccc23)CC1.Cl	-1.5
CCOC(=O)N1CCN(c2c(N3CCN(c4ccc(F)cc4)CC3)c(=O)c2=O)CC1	-73.4
O=C(NCC(c1ccco1)N1CCc2ccccc21)c1ccccc1F (stereo not drawn)	-19.8
Cc1ccc(S(=O)(=O)N(C)C)cc1NC(=O)C1Cc2ccccc2CN1C(=O)c1ccco1 (stereo not drawn)	-9.91
c1ccc(N2CCN(c3nc4ccccc4[nH]3)CC2)nc1	-64.4
CCOc1ccc2oc(C(=O)N3CCN(c4ccccc4OCC)CC3)c(C)c2c1	-52.6
O=C(NCc1ccccc1Cl)c1ccc2c(c1)SC1=NS(=O)(=O)CCN12	-7.44
CC(=O)Nc1ccc(S(=O)(=O)NCCC(=O)Nc2cc(C)ccn2)cc1	7.68
Cc1ccc(-n2nnnc2SCC(=O)c2c(N)n(CC(C)C)c(=O)n(C)c2=O)cc1	-69.1
CCOC(=O)c1c(CN(CC)CC)n(-c2ccccc2)c2ccc(O)cc12	-66.7
Cc1ccc(NC(=O)CSCC(=O)N2CCN(c3cccc(C(F)(F)F)c3)CC2)cc1	-13
CCN1C(=O)C(=O)N(CC(=O)N(C)CC(=O)Nc2ccccc2Cl)C1=O	4.13
CCN(CC)CC#CCOC(c1ccccc1)c1ccccc1.Cl	-43.3

Compound	hERG current change (%, negative = inhibition) at 10uM [%]
CCOC(=O)c1c(CN(CC)CC)oc2cc(Br)c(O)cc12	-79.8
Nc1nc2ccccc2n1CCOc1ccc(F)cc1	-67.9
CC(=O)c1cccc(OCc2cc(C(=O)NC3CCN(Cc4ccccc4)CC3)no2)c1	-62.9
CN(c1ccc(C(=O)NCc2cccnc2)cc1)S(=O)(=O)c1ccc(Cl)cc1	-15.8
Cc1ccc(Cn2nnnc2CN2CCC(n3nnc4cc(C)ccc43)CC2)cc1	-65.2
O=C(C1CCN(c2nnc(-n3cccc3)s2)CC1)N1CCOCC1	-13.9
O=C(CSc1nc(=O)n(CCN2CCOCC2)c2c1CCC2)Nc1ccc(OC(F)(F)F)cc1	-71.8
COc1ccc(C(=O)Nc2cccc(-c3nnc(-c4ccco4)o3)c2)cc1	-37.4
Cn1c(N)c(C(=O)COC(=O)C2CCCCC2)c(=O)n(C)c1=O	-11.2
Cc1cccc(CN2CCc3c([nH]c4ccccc34)C2C(C)(C)C)n1 (stereo not drawn)	3.57
CCN(CC)C(=O)C1CCCN(c2ccc([N+](=O)[O-])cc2[N+](=O)[O-])C1 (stereo not drawn)	-38.3
COc1ccc(S(=O)(=O)N(C)CC(=O)NCc2ccc3c(c2)OCO3)cc1	-8.31
CCn1cc(C(=O)NCc2cccc(F)c2)c(=O)c2cc(F)c(N3CCN(C(=O)c4ccco4)CC3)cc21	-21
CCSc1nnc(COc2ccccc2)n1CC	6.43
Nc1ncc([N+](=O)[O-])c(Oc2ccccc2F)n1	24.7
O=C(CSc1nncc(=O)[nH]1)NC1CCCCC1	27
Cc1ccc(N(C(=O)c2nsc(Cl)c2Cl)C(C(=O)NC2CCCC2)c2ccc(O)cc2)cc1C (stereo not drawn)	9.52
O=C(/C=C/c1ccc(F)cc1)N1CCN(c2ncccn2)CC1	12.1
NC(=O)c1ccc(NC(=O)COc2ccc(-n3cnnn3)cc2)cc1	-4.26
O=C(CC1SC(=O)N(Cc2ccc(Cl)cc2)C1=O)Nc1nccs1 (stereo not drawn)	-4.51
CCN1CCCC1CNC(=O)c1cc2c(C)nc3ccccc3c2o1 (stereo not drawn)	-12
